Screens: PubChem, National Center for Advancing Translational Sciences (NCATS)
PNC inhibitor: blocks assembly of the perinucleolar compartment | PC3M PTB-GFP, PNC prevalence imaging, 16 h; active compounds read low | hit rate 3.1% among 140,000 | activity change (PNC), negative = inhibition, % at 10 µM;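 active means readout at or below -70, meaning at least 70% loss of cells showing the perinucleolar compartment, a nuclear body marking cancer cells; inconclusive means readout between -30 and a set limit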
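Compounds are pinned in duplicate onto adhered PC3M cells stably expressing GFP-tagged PTB and incubated 16 h at 37 C. Cells are then fixed, nuclei stained with Hoechst, and PNC-positive cells counted.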
ALDH1A1 block: ALDH1A1 (human) enzyme inhibition; Potency, µM (series often up to 75.3 µM), most hits filed as inhibitors; Purified ALDH1A1, NADH fluorescence, propionaldehyde substrate; P00352; AID 1030; hit rate 7.3% among 220,000
Target sequence (P00352 whole entry, looked up): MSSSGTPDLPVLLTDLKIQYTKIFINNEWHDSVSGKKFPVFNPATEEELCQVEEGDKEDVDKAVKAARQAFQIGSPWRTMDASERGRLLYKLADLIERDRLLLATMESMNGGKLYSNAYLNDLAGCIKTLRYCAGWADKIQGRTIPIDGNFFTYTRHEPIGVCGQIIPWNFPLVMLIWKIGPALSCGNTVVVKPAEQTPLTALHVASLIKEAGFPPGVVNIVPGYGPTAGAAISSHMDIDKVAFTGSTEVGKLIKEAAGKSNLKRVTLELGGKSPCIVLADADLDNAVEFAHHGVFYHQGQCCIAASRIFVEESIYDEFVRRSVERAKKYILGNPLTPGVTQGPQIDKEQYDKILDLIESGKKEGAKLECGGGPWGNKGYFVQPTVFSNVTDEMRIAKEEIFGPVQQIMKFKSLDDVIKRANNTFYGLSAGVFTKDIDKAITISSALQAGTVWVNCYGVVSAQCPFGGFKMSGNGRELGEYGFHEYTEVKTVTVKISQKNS
HPGD inh: blocks human HPGD enzyme activity; purified HPGD, NADH fluorescence kinetic, PGE2 substrate; Potency, µM, hits mostly inhibitors; P15428; hit rate 4.3% among 150,000
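20 nM HPGD preincubated 15 min at room temperature with compound in 50 mM Tris-HCl pH 8, 0.01% Tween 20. Started with 1 mM NAD+ and 30 uM prostaglandin E2; NADH fluorescence (360/450 nm) read 5 times over 30-s intervals, last minus first.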
JMJD2E inh: inhibitors of human JMJD2E histone demethylase; B2RXH2; JMJD2E catalytic domain, FDH-coupled NADH fluorescence (FDH is formaldehyde dehydrogenase); Potency, µM (highest dose often 57.1 µM), usual class: inhibitors; hit rate 1.6% among 230,000; further: nearly all actives have a fitted effect of over 50% in size
A number is an active result; [ ] = another dose, or the depositor's remark. Rows were chosen to be rich in hits. Some 11% of all compounds tested hit in one or more screens of this group. Unless noted, the call rests on the fitted dose curve; in most records, active means well fitted inhibition curve with a large enough effect (not every such curve was filed as active); inconclusive means small, poorly fitted or top-dose-only effect, or another doubt; inactive means no such curve, though single readings can be large or run the other way.

O=C(O)CCSc1nnnn1-c1ccccc1 was read as PNC inhibitor inactive, ALDH1A1 block inactive and JMJD2E inh inactive.
`Cc1ccc(CNC(=O)C2c3ccccc3C(=O)N3CCc4ccccc4C23)o1` (centres undefined) gave PNC inhibitor inactive, ALDH1A1 block 25µM, HPGD inh inactive and JMJD2E inh inconclusive.
Screening CCc1cccc(N(C)C(N)=Nc2cccc3ccccc23)c1 returned ALDH1A1 block inactive, HPGD inh inactive and JMJD2E inh inactive.
Screening CC1=CCC2C(=O)N(CCc3c[nH]c4ccccc34)C(=O)C2C1 (centres undefined) returned PNC inhibitor inactive, ALDH1A1 block inactive, HPGD inh inactive and JMJD2E inh inactive.
`CCOC(=O)CC(=O)CSc1ncc(C(=O)OCC)c(N)n1` gave PNC inhibitor inconclusive, ALDH1A1 block 22µM, HPGD inh inactive and JMJD2E inh inactive.
Cc1ccc(NCCC(=O)c2ccccc2)cc1Cl was read as ALDH1A1 block 3.2µM and JMJD2E inh inactive.
For OCC1=CC[N+]2(Cc3ccccc3)CCC(O)[C@@H]12 (some centres undefined) the results were ALDH1A1 block inactive, HPGD inh inactive and JMJD2E inh inactive.
Screening COc1ccc(Cc2noc(CN3CCN(Cc4cccc(Cl)c4)CC3)n2)cc1OC returned ALDH1A1 block 8.9µM and JMJD2E inh inactive.
For Cc1ccc(C(C[N+](=O)[O-])c2c(C)[nH]n(-c3ccccc3)c2=O)cc1 (centres undefined) the results were PNC inhibitor inactive, ALDH1A1 block inconclusive, HPGD inh inactive and JMJD2E inh inconclusive.
O=C(Oc1cccc2ccccc12)c1cc(Cl)nc2ccccc12 was read as PNC inhibitor inactive, ALDH1A1 block inactive, HPGD inh inactive and JMJD2E inh inactive.
Cc1ccc(O)c(-c2cc(-c3ccccc3[N+](=O)[O-])[nH]n2)c1 was read as PNC inhibitor inactive, ALDH1A1 block inactive, HPGD inh 4.5µM and JMJD2E inh inactive.
For CCc1c(-c2n[nH]c(=S)n2Cc2ccccc2)csc1C the results were PNC inhibitor inconclusive, ALDH1A1 block 10µM, HPGD inh 15.8µM and JMJD2E inh inactive.
CCc1c(C)sc(NC(=O)CC#N)c1C#N was read as PNC inhibitor inactive, ALDH1A1 block 3.5µM, HPGD inh inconclusive and JMJD2E inh inconclusive.
`CC(C)Oc1ccc(C(=O)NCc2cccs2)cc1` gave PNC inhibitor inactive, ALDH1A1 block inactive, HPGD inh inconclusive and JMJD2E inh inactive.
Cc1noc(C)c1-c1ccc2ncnc(NCCN3CCOCC3)c2c1 was read as ALDH1A1 block inactive.
`C=CCOC(=O)c1[nH]c2c(c1C)C(=O)CC(c1ccco1)C2` (centres undefined) gave PNC inhibitor inactive, ALDH1A1 block inconclusive, HPGD inh inactive and JMJD2E inh inactive.
CCCC(=O)Nc1nc2c(OC)ccc(OC)c2s1 was read as PNC inhibitor inactive, ALDH1A1 block 16µM, HPGD inh inactive and JMJD2E inh inactive.
COc1cccc(CSc2ccc(S(=O)(=O)N3CCOCC3)cc2C(=O)NCC2CCCO2)c1OC (centres undefined) was read as ALDH1A1 block inconclusive and JMJD2E inh inactive.
For CCOC(=O)N1CCN(CCC(=O)c2ccc(Cl)cc2)CC1 the results were PNC inhibitor inactive, ALDH1A1 block 0.089µM, HPGD inh 25µM and JMJD2E inh inactive.
`O=[N+]([O-])c1cnc(Sc2ccncn2)s1` gave ALDH1A1 block 3.16µM and JMJD2E inh inactive.
CC(C)(C)OC(=O)N1CCC(c2cc(=O)n3[nH]cc(C(=O)Nc4ccc(F)c(Cl)c4)c3n2)CC1 was read as JMJD2E inh inactive.
`CC(C)(CCl)C(=O)Nc1ccc(C(F)(F)F)cc1` gave ALDH1A1 block inactive and JMJD2E inh inactive.
O=C(CCc1ccccc1)NCC(=O)N/N=C/c1ccc(O)cc1O was read as JMJD2E inh 6.3µM.
Cc1c(O)ccoc1=O was read as ALDH1A1 block inactive and JMJD2E inh inconclusive.
For COc1ccc(Cc2nnc(N/N=C/c3ccc(Br)cc3)[nH]c2=O)cc1OC the results were ALDH1A1 block inactive and JMJD2E inh inactive.
`CC(C)C(NC(=S)Nc1ccccc1)C(=O)O` (centres undefined) gave PNC inhibitor inconclusive, ALDH1A1 block inactive, HPGD inh 32µM and JMJD2E inh inactive.
Nc1nc(N)nc(CC(=O)O)n1 was read as ALDH1A1 block inactive[13.5 µM] and HPGD inh inactive.
Screening O=C(CCOc1ccccc1)Nc1cccc([N+](=O)[O-])c1 returned ALDH1A1 block inconclusive and JMJD2E inh inactive.
Screening CCOc1ccc2[nH]c(=O)c(CN(CCO)C(c3nnnn3C3CCCCC3)C(C)C)cc2c1 (centres undefined) returned PNC inhibitor inactive, ALDH1A1 block 13µM, HPGD inh inactive and JMJD2E inh inconclusive.
`O=C(ON=C1CCN(S(=O)(=O)c2ccccc2)CC1)c1ccccc1` gave PNC inhibitor inconclusive, ALDH1A1 block inactive, HPGD inh inactive and JMJD2E inh inactive.
`CC(=O)OC1CCC23CC1(C)CCC2C(C)(C)CC3OC(C)=O` (centres undefined) gave ALDH1A1 block inactive, HPGD inh inactive and JMJD2E inh inactive.
`CCOc1ccc(N/C(C)=C\C(=O)c2ccc3c(c2)OCCO3)cc1` gave ALDH1A1 block 13µM and JMJD2E inh inconclusive.
COC(=O)c1ccccc1NC(=O)/C=C/C(=O)O was read as PNC inhibitor -84, ALDH1A1 block inactive, HPGD inh inactive and JMJD2E inh inactive.
CC1CC(C)CN(S(=O)(=O)c2ccc(NC(=O)C3COc4ccccc4O3)cc2)C1 (centres undefined) was read as PNC inhibitor -121.7, ALDH1A1 block inactive, HPGD inh inactive and JMJD2E inh inactive.
`CCOC(=O)c1ccc(CNC(=O)c2cc(C(C)(C)C)oc2C)o1` gave PNC inhibitor inactive, ALDH1A1 block 25µM, HPGD inh inactive and JMJD2E inh inactive.
Screening O=C(Nc1ccccc1)Nc1ccc(C(=O)N2CCCC2)cc1 returned ALDH1A1 block inactive and JMJD2E inh inactive.
Screening O=C(c1csnn1)N1CCC2(CC1)CCN(C(c1ccccc1)c1ccccc1)CC2 returned ALDH1A1 block inactive and HPGD inh inactive.
For CC(C)CCN1C(=O)c2ccccc2C1C(=O)NCc1cccnc1 (centres undefined) the results were PNC inhibitor inactive, ALDH1A1 block inactive, HPGD inh inactive and JMJD2E inh inactive.
`CS(=O)(=O)c1ccc(C(=O)Nc2cc(S(C)(=O)=O)ccc2Cl)cc1` gave PNC inhibitor inactive, ALDH1A1 block inactive and JMJD2E inh inactive.
`CC1(C)Cc2[nH]c(=S)c(C#N)cc2CO1` gave PNC inhibitor inconclusive, ALDH1A1 block 2.2µM, HPGD inh 25µM and JMJD2E inh 13µM.
